# Source: PubChem BioAssay (EPA / NIEHS)
# Results filed as inconclusive are left out. Calls of active or inactive are those of the source. Rule for the calls: active = hit-call score of the fitted dose curve at least 0.9, where 1 is the maximum; inconclusive = response in the unintended direction; inactive = score below 0.9.
# Tested on: not listed separately
# Test: CPHEA_Stoker_NIS_Cytotoxicity: Cytotoxicity Assessment for CPHEA's Radioactive Iodide Uptake (RAIU) Assay for Sodium/Iodide Symporter (NIS) Inhibition, Stoker and Laws Labs (AID 2283897);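 for AC50: active means loss of ATP signal versus DMSO meaning cytotoxicity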
# Summary of the method: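 Viability in hNIS-HEK293T-EPA cells is scored as a drop in luciferase-detected ATP following 2-hour room-temperature exposure (0.001–100uM; triplicate wells, three cell passages), with DMSO as negative control.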
SMILES,outcome,AC50
CCOC(=O)Cc1cccc2ccccc12,inactive,–
O=C(C=Cc1ccccc1)OCc1ccccc1,inactive,–
CO[Si](OC)(OC)c1ccccc1,inactive,–
c1ccc2c(c1)ccc1cc3c(ccc4ccccc43)cc12,inactive,–
CCCCCCCCCCOS(=O)(=O)O,inactive,–
CC(C)(C)c1ccc(OC(=O)c2ccccc2O)cc1,inactive,–
NC(CO)(CO)CO,inactive,–
CCCCCCCC[N+](C)(CCCCCCCC)CCCCCCCC,–,50 µM (active)
CN(C)c1ccc(C(=N)c2ccc(N(C)C)cc2)cc1,inactive,–
Oc1ccc(Cl)cc1Cc1cc(Cl)ccc1O,–,50 µM (active)
CCN(CCC#N)c1ccc(N=Nc2c(Cl)cc([N+](=O)[O-])cc2Cl)cc1,inactive,–
CC/C=C\C/C=C\C/C=C\CCCCCCCC(=O)O,inactive,–
C1CN(SSN2CCOCC2)CCO1,inactive,–
O=c1cc(-c2ccccc2)oc2ccccc12,inactive,–

# Target: PGR (gene 5241) (UniProt P06401)
# Test: TOX21_PR_BLA_Followup_Antagonist_ratio: Tox21 HEK293 Progesterone Receptor (PR) Antagonism Beta-lactamase Follow-Up Assay, Ratio (AID 2283934);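 note: PR-UAS-bla HEK293T cells stimulated with 1 nM R5020 agonist for 16 hr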
# Summary of the method: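 Antagonist mode used 1 nM R5020 (final) as agonist on a beta-lactamase reporter line in HEK293T cells. Activity was taken from the substrate cleavage ratio after 16 hr exposure.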
# PGR (gene 5241), sequence (P06401 whole entry, looked up): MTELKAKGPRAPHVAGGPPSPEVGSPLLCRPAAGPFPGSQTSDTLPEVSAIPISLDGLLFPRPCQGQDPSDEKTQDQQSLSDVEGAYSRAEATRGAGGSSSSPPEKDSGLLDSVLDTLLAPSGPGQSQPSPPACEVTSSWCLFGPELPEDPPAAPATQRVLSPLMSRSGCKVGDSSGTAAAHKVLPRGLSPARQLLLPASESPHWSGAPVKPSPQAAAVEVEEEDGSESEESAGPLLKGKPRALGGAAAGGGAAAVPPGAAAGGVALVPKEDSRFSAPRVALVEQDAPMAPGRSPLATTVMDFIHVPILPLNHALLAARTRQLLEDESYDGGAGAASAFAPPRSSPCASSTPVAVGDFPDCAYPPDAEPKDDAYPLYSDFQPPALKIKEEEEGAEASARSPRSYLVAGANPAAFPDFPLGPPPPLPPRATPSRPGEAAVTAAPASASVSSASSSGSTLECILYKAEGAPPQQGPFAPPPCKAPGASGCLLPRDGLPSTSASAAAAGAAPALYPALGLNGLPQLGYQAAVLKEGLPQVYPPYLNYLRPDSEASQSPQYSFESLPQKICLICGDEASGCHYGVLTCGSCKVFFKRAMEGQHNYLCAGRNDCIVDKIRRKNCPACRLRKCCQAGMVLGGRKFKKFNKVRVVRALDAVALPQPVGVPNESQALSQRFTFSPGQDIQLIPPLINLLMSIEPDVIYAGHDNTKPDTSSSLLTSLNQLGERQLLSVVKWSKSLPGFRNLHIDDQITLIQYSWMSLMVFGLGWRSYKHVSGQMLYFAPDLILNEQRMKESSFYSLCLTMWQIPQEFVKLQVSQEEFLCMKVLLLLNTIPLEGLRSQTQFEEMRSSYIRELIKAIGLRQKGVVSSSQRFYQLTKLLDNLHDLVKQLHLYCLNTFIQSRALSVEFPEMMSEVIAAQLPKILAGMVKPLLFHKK
SMILES,AC50,outcome
CCOC(=O)c1ccccc1C(=C1C=C(Br)C(=O)C(Br)=C1)c1cc(Br)c(O)c(Br)c1,24.5 µM (active),–
CC(C)(c1cc(Br)c(OCCO)c(Br)c1)c1cc(Br)c(OCCO)c(Br)c1,13.4 µM (active),–
COc1ccc(C(Cl)=C(c2ccc(OC)cc2)c2ccc(OC)cc2)cc1,8.27 µM (active),–
Cc1ccc(C(C)c2ccc(C)c(C)c2)cc1C,–,inactive
Nc1ccc(-c2ccc(F)cc2)cc1,24.6 µM (active),–
C[C@]12C=CC(=O)C=C1CC[C@@H]1[C@@H]2[C@@H](O)C[C@@]2(C)[C@H]1CC[C@]2(O)C(=O)CO,–,inactive
CCC(=O)Oc1ccc(/C(CC)=C(\CC)c2ccc(OC(=O)CC)cc2)cc1,9.26 µM (active),–
CC(=O)[C@H]1[C@H](C#N)C[C@H]2[C@@H]3CC=C4C[C@@H](O)CC[C@]4(C)[C@H]3CC[C@@]21C,19.2 µM (active),–
C[C@]12CCC(=O)C=C1CC[C@@H]1[C@@H]2C(=O)C[C@@]2(C)[C@H]1CC[C@]2(O)C(=O)CO,–,inactive
C#CC1(O)CC[C@H]2[C@@H]3CCC4=CCCC[C@@H]4[C@H]3CC[C@@]21C (some centres undefined),–,inactive

# Tested on: not listed separately
# Test: TOX21_PR_BLA_Followup_Agonist_viability: Viability Assessment in the Tox21 HEK293 Progesterone Receptor (PR) Agonism Beta-lactamase Follow-Up Assay (AID 2283935);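 note: cells exposed to compound for 16 hr at 37 °C; signal loss means lower viability so actives are cytotoxic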
# Summary of the method: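 Multiplexed viability counter-screen: ATP-coupled luciferase signal measured after 30 min at room temperature, following 16 hr compound treatment of PR-UAS-bla HEK293T cells grown in charcoal-stripped serum.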
SMILES,outcome,AC50
CCOC(=O)c1ccccc1C(=C1C=C(Br)C(=O)C(Br)=C1)c1cc(Br)c(O)c(Br)c1,inactive,–
CC(C)(c1cc(Br)c(OCCO)c(Br)c1)c1cc(Br)c(OCCO)c(Br)c1,–,32.2 µM (active)
COc1ccc(C(Cl)=C(c2ccc(OC)cc2)c2ccc(OC)cc2)cc1,inactive,–
Cc1ccc(C(C)c2ccc(C)c(C)c2)cc1C,inactive,–
Nc1ccc(-c2ccc(F)cc2)cc1,inactive,–
C[C@]12C=CC(=O)C=C1CC[C@@H]1[C@@H]2[C@@H](O)C[C@@]2(C)[C@H]1CC[C@]2(O)C(=O)CO,inactive,–
CCC(=O)Oc1ccc(/C(CC)=C(\CC)c2ccc(OC(=O)CC)cc2)cc1,inactive,–
CC(=O)[C@H]1[C@H](C#N)C[C@H]2[C@@H]3CC=C4C[C@@H](O)CC[C@]4(C)[C@H]3CC[C@@]21C,inactive,–
C[C@]12CCC(=O)C=C1CC[C@@H]1[C@@H]2C(=O)C[C@@]2(C)[C@H]1CC[C@]2(O)C(=O)CO,inactive,–
C#CC1(O)CC[C@H]2[C@@H]3CCC4=CCCC[C@@H]4[C@H]3CC[C@@]21C (some centres undefined),inactive,–
